LYPLA2 inh: counter-screen for PME1 inhibitors: inhibitors of human LYPLA2. recombinant LYPLA2, FP-Rh probe fluorescence polarization. O95372. inhibition, % at 5.9 µM. 320,000 compounds, 0.38% hits;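 active means inhibition above the screen-wide mean plus 3 SD, limit set per campaign, cut at about 26% in these data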;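 further: 0% = LYPLA2 with DMSO and 100% = wells lacking LYPLA2 enzyme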
Target sequence (O95372 whole entry, looked up): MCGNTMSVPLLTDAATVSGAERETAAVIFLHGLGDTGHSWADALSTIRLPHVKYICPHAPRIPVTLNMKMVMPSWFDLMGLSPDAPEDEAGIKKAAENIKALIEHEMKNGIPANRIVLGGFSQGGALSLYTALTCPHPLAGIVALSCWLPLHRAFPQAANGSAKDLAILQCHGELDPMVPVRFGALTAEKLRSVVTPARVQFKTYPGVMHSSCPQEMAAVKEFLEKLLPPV
ZTA counter: counter-screen for EBNA-1 inhibitors: inhibitors of Epstein-Barr virus ZTA. ZTA-DNA binding, fluorescence polarization. 320,000 compounds, 0.15% hits. inhibition, % at 11 µM; in the data active means inhibition above about 33%
EBNA-1 inh: blocks EBNA-1 binding to DNA; EBNA-1 DNA binding, fluorescence polarization; inhibition, % at 14.8 µM; 300,000 compounds, 0.34% hits; in the data active means inhibition above about 28%
LYPLA1 counter: LYPLA1 (human) inhibition in PME1 counter-screen; O75608; recombinant LYPLA1, FP-Rh probe fluorescence polarization; inhibition, % at 5.9 µM; 320,000 compounds, 0.16% hits; AID 2174;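 active means inhibition above the mean of all tested compounds plus 3 SD, set per campaign, cut at about 14% in these data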;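 further: inhibitors block serine hydrolase probe labeling of LYPLA1 so polarization falls; 0% = enzyme with DMSO and 100% = wells lacking LYPLA1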
Target sequence (O75608 whole entry, looked up): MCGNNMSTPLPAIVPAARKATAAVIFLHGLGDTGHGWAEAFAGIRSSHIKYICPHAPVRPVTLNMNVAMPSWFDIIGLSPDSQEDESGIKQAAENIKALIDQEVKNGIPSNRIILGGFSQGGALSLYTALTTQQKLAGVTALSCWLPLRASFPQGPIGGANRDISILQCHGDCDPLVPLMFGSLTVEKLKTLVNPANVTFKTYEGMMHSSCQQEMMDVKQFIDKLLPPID
LANA-H2A inh: blocks KSHV LANA binding to histone H2A/H2B; Q9QR71; cell-free LANA-H2A/H2B peptide, fluorescence polarization; 320,000 compounds, 0.6% hits; inhibition, % (test concentration not listed); in the data active means inhibition mostly above about 10%, no sharp cut-off; inactive means mostly below about 6.7%
LYPLA2 confirm: LYPLA2 (human) inhibition, confirmation counter-screen | inhibition, % at 5.9 µM | AID 2232 | recombinant LYPLA2, FP-Rh probe fluorescence polarization | shares compounds with LYPLA2 inh | 1,100 compounds, 72% hits;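 active means mean inhibition across replicates above the hit cutoff set in the primary screen, cut at about 26% in these data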;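 further: blocked labeling of the enzyme by serine hydrolase FP-Rh probe lowers polarization; 0% = enzyme with DMSO and 100% = wells lacking LYPLA2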
LYPLA2 ABPP: LYPLA2 (human) inhibition, late stage results; shares compounds with LYPLA2 inh; rhLYPLA2 in mouse brain proteome, gel ABPP FP-Rh; inhibition, % at 20 µM; 150 compounds, 30% hits;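 active means inhibition of LYPLA2 enzyme probe labeling above about 50%, limit read from the data; inactive means inhibition below that limit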;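 further: loss of FP-Rh probe labeling of the LYPLA2 gel band measured as band density; 0% = DMSO only control band and 100% = blank gel background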
Numbers without * were called inactive; nt = no result given. Most compounds without a hit are left out; they make up all but 1.4% or so of the library.

SMILES	LYPLA2 inh	ZTA counter	EBNA-1 inh	LYPLA1 counter	LANA-H2A inh	LYPLA2 confirm	others
O=C(CSc1ccccc1)N1CCCC(N2CCN(c3cccc(Cl)c3)CC2)C1 (stereo unspecified)	69.3*	-11.9	3.7	9.1	0.8	64.0*	LYPLA2 ABPP=48.0
CCCC(=Nc1ccccc1)C1=C(O)C(C(=O)OC)C(C)(C)CC1=O (stereo unspecified)	-3.4	-4.5	-3.1	1.1	6.3	nt
O=C(CCC(=O)NCCCc1ccccc1)NCCCc1ccccc1	1.9	5.9	5.4	-0.7	2.2	nt
Nc1nc(NCc2ccco2)nc(N2CCCC2)c1[N+](=O)[O-]	4.5	-4.7	-9.8	-1.8	0.5	nt
Cn1cnnc1SCCNS(=O)(=O)c1cccc([N+](=O)[O-])c1	8.0	-1.4	-5.9	0.3	-1.7	nt
COc1ccc(C(=O)NNC(=O)c2ccc(F)c(S(=O)(=O)N3CCOCC3)c2)cc1	nt	nt	nt	nt	6.5	nt
CCOC(=O)c1ccc(NC(=O)c2ccc3c(c2)C(=O)N(Cc2cccnc2)C3=O)cc1	40.5*	-7.0	6.8	3.4	-2.8	47.2*
OC(c1ccc(F)cc1)(C1CCCCC1)C(CN1CCOCC1)c1ccccc1 (stereo unspecified)	3.4	-12.4	5.0	-0.9	1.6	nt
Cc1ccc(NC(=O)NNS(=O)(=O)c2ccc(Br)cc2)cc1	-2.1	-13.6	7.0	-1.4	1.6	nt
COc1ccc(C(=O)Nc2ccc(C(=O)c3ccccc3)cc2)cc1	-2.1	10.3	11.4	-0.1	-1.5	nt
COc1cccc(S(=O)(=O)NCc2ccc(C(=O)N3CCN(Cc4ccccc4)CC3)cc2)c1	42.8*	-1.5	7.5	1.9	7.4	48.9*
S=C(NCCCN1CCOCC1)Nc1ccc(Cl)cc1	26.5*	-8.4	3.5	1.2	-5.7	-4.5
COc1cc(/C=N/NC(=O)C(NC(=O)c2ccccc2)c2n[nH]c(=O)c3ccccc23)ccc1OCC(N)=O (stereo unspecified)	77.6*	9.9	-8.1	-1.8	22.4*	74.3*
COC(=O)Cc1ccc(NC(=O)c2ccc3c(c2)C(=O)N(Cc2cccnc2)C3=O)cc1	28.3*	14.7	-8.0	3.5	-2.3	25.9*
CC1(NC(=O)CCc2nc3ccccc3c(=O)[nH]2)CCS(=O)(=O)C1 (stereo unspecified)	4.7	0.9	-4.2	-0.8	-6.3	nt
Cc1ccc(F)cc1NC(=O)c1sc2ncn(CC(=O)N3CCN(c4ccccn4)CC3)c(=O)c2c1C	8.2	-16.7	-5.4	-3.1	9.2	nt
O=c1c2ccccc2ncn1CCCSc1ccc(Cl)cc1	33.6*	1.3	-9.5	-0.5	-2.8	28.9*
COc1ccc(S(=O)(=O)N2CCN(C(=O)N3CCOCC3)C2C)cc1 (stereo unspecified)	2.5	-13.5	0.8	2.6	1.6	nt
O=[N+]([O-])c1cc([N+](=O)[O-])c(Oc2cc(Cl)ccc2Cl)cc1NC1CCCCCCC1	2.7	6.0	1.2	1.4	5.8	nt
O=C1CSC(=Nc2ccc(Cl)cc2)N1Cc1ccco1	25.8*	2.3	-7.4	8.1	-3.1	27.7*
O=C(c1ccc2nsnc2c1)N1CCN(c2ccc([N+](=O)[O-])cc2)CC1	26.6*	-3.9	-10.5	6.0	-0.1	22.3
CCCC(=O)N1CCN(c2ccc([N+](=O)[O-])cc2Cl)CC1	-2.6	0.2	-0.3	-3.2	1.2	nt
CC(CCc1ccccc1)NC(=O)C(Cc1ccccc1)NC(N)=O (stereo unspecified)	3.2	-5.8	3.1	2.1	-1.0	nt
COc1ccc2[nH]c(C)c(C(=O)CN3CCN(C/C=C/c4ccccc4)CC3)c2c1	4.7	11.8	1.9	1.5	-1.9	nt
COc1cc(OC)cc(C(=O)N[C@H](C(=O)Nc2ccc3c(c2)OCO3)C(C)C)c1	5.0	-1.6	0.1	5.0	2.4	nt
SMILES	LYPLA2 inh	ZTA counter	EBNA-1 inh	LYPLA1 counter	LANA-H2A inh	LYPLA2 confirm	others
O=C1c2c(O)cc(O)cc2O[C@H](c2ccc(O)c(O)c2)[C@@H]1O	29.4*	-2.4	-3.6	-2.1	2.6	39.4*
COc1cccc(NC(=O)COC(=O)c2c(-c3ccccc3)noc2C)c1	27.8*	-12.1	-1.0	-2.5	1.8	20.5
O=c1ccc(-c2ccccc2)nn1Cc1ccc(F)cc1	27.0*	8.1	-0.7	0.8	0.6	23.9
O=C(Nc1ccc(S(=O)(=O)C(F)F)cc1)c1cccc(S(=O)(=O)N2CCOCC2)c1	35.3*	10.4	8.4	-6.4	3.1	37.6*
COCCNC(=O)c1sc2ncn(CC(=O)Nc3ccc(C)c(Cl)c3)c(=O)c2c1C	50.0*	-13.4	-6.6	2.4	-1.4	47.4*
Cc1ccoc1C(=O)NCCNc1ccc(Cl)cc1[N+](=O)[O-]	5.2	-4.2	5.6	-5.5	-1.2	nt
Cc1ccc(NS(=O)(=O)c2c(C(=O)N3CCCCCC3)c(C)n(C)c2C)c(C)c1	6.8	4.9	9.5	2.8	0.1	nt
Cc1cc(C)n(CCNS(=O)(=O)c2ccccc2)n1	8.0	3.6	10.2	1.1	-1.9	nt
Cc1cc(OCC(=O)NCCCN2CCOCC2)c2c(C)c(C)c(=O)oc2c1	4.0	0.8	7.6	4.0	-0.6	nt
Cc1ccc(-n2c(SCC(=O)Nc3cccc(S(=O)(=O)NC4=NCCCCC4)c3)nc3ccccc3c2=O)cc1C	-27.9	1.8	4.4	-14.5	5.8	nt
O=C(c1ccc(Br)s1)N1CCN(C/C=C/c2ccccc2)CC1	35.7*	-4.7	9.8	9.7	-5.3	33.8*
CCOC(=O)c1c(C)[nH]c(C2=NNC(=NC3CC3)SC2)c1C	5.7	-3.1	-7.7	-1.0	-0.1	nt
O=C1C2CCCN2C(=O)N1CCCCN1CCN(c2cccc(Cl)c2)CC1 (stereo unspecified)	39.3*	7.0	0.8	1.5	2.0	35.8*
Nc1c(-c2ccc(Cl)cc2)cnc2c(-c3ccc(F)cc3)cnn12	0.5	-3.5	-4.0	-5.6	1.3	nt
COc1cccc(CNC(=O)C2CCC(CNS(=O)(=O)c3cccc4nsnc34)CC2)c1 (stereo unspecified)	26.4*	18.7	-7.5	0.9	1.7	46.1*
O=C(CCc1ccccc1)NC(=S)Nc1cc(C(F)(F)F)ccc1N1CCOCC1	30.9*	-1.5	2.5	2.0	4.7	12.8
O=[N+]([O-])c1ccc(Oc2ccc(-c3nnco3)cc2)c(Cl)c1	32.5*	-5.0	1.9	11.4	-2.6	22.1
OCCOCCNc1ncnc2c1cnn2-c1ccc(Cl)cc1	2.3	-9.6	-9.1	1.7	-2.7	nt

Compound activity from PubChem.
